# Assay results: PMC7862700, “An all-to-all approach to the identification of sequence-specific readers for epigenetic DNA modifications on cytosine”
# What was measured:
# Experiment in all cases: DAPPL (digital affinity profiling via proximity ligation, sequencing); 10 mM Tris-HCl pH 7.5, 50 mM NaCl, 1 mM DTT, 4% glycerol, room temperature, 30 min; GST-TFs on glutathione beads, 16-mer random dsDNA library, 0.1% formaldehyde crosslink after washing; high values mean tight binding
# Conditions in all cases: protein: recombinant; tags: N-terminal GST; dsDNA, one strand shown
# FLI1 = target: T1, FLI1 (Homo sapiens, UniProt Q01543 1-452)
# T1 sequence: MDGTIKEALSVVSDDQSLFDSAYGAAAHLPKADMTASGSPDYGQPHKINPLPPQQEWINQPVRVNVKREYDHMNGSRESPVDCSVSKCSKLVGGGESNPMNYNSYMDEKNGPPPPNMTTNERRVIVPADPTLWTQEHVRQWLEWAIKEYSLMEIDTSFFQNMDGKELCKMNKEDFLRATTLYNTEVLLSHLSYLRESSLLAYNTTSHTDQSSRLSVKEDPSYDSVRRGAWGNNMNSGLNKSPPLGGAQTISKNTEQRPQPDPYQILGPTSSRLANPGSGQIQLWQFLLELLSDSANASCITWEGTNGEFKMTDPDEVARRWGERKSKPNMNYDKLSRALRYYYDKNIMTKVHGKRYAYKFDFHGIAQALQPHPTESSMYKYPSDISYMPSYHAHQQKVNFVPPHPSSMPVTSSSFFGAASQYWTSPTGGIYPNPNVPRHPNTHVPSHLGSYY
# How it was run: (§1)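 Binding signal is given per hexamer as its read frequency for a factor divided by its frequency in the tag-only sample. GST-fused human transcription factors were expressed in yeast, captured on glutathione beads, barcoded with DNA and pooled with that sample, then incubated with 200 nmole of a 16-mer random double-stranded DNA library in Tris/NaCl/DTT/glycerol buffer for 30 min at room temperature. The pools were then washed, crosslinked, proximity-ligated, amplified by PCR and sequenced on an Illumina NextSeq500.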
# ELK1 = target: T2, ELK1 (Homo sapiens, UniProt P19419 1-428)
# T2 sequence: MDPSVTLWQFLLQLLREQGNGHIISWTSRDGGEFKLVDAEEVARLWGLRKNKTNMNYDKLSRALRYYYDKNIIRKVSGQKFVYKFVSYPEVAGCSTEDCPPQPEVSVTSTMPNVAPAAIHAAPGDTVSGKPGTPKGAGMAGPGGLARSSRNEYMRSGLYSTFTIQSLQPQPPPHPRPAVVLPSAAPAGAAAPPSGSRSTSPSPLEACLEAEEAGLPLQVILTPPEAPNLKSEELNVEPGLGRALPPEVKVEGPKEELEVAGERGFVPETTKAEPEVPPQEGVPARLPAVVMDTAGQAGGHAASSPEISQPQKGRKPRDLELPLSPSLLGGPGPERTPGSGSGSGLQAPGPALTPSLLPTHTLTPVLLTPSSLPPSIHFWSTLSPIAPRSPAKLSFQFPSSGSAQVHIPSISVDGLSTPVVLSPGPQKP
# How it was run: as §1
# GABPA = target: T3, GABPA (Homo sapiens, UniProt Q06546 1-454)
# T3 sequence: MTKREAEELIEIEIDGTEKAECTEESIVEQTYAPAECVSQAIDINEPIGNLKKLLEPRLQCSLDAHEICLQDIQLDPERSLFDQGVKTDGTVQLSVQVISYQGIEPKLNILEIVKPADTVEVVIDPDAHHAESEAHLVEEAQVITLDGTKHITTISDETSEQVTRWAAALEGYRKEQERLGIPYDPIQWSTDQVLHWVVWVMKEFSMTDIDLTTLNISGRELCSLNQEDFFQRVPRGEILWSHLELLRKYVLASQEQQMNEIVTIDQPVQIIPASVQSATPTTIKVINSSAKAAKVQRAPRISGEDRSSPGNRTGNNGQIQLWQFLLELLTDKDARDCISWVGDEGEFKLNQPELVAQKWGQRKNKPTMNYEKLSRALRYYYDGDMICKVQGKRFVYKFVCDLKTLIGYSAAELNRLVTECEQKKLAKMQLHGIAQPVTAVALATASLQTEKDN
# How it was run: as §1
# ERG = target: T4, ERG (Homo sapiens, UniProt P11308 1-479)
# T4 sequence: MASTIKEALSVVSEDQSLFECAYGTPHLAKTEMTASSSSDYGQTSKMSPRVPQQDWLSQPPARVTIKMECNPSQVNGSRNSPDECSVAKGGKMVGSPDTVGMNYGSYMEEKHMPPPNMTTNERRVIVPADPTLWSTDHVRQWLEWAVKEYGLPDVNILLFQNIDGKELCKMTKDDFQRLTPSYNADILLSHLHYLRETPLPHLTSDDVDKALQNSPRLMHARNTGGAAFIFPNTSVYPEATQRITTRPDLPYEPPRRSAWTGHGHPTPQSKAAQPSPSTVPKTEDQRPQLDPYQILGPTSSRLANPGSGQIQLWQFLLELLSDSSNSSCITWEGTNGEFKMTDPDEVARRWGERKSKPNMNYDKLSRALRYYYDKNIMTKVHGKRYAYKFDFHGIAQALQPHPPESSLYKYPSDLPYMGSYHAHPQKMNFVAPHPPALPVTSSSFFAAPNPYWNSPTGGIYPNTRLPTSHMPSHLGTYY
# How it was run: as §1
# ELF1 = ELF1 (Homo sapiens, UniProt P32519 1-619)
# Sequence of ELF1 (P32519 whole entry): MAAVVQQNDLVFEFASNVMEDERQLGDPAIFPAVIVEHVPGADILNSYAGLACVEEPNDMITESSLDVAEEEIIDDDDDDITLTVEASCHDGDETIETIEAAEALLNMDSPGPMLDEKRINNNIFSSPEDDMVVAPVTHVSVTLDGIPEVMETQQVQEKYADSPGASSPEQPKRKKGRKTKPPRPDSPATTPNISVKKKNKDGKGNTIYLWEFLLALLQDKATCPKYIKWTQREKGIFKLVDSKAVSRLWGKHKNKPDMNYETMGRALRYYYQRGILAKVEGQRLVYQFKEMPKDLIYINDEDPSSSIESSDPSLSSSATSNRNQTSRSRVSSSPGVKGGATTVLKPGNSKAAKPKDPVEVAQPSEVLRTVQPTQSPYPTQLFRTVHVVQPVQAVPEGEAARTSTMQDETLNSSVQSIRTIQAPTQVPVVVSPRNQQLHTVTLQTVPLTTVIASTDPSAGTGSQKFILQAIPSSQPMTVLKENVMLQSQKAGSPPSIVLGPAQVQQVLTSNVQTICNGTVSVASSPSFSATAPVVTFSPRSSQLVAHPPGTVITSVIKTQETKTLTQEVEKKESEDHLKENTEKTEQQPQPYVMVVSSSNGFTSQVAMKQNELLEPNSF
# How it was run: as §1
# EHF = target: T5, EHF (Homo sapiens, UniProt Q9NZC4 1-300)
# T5 sequence: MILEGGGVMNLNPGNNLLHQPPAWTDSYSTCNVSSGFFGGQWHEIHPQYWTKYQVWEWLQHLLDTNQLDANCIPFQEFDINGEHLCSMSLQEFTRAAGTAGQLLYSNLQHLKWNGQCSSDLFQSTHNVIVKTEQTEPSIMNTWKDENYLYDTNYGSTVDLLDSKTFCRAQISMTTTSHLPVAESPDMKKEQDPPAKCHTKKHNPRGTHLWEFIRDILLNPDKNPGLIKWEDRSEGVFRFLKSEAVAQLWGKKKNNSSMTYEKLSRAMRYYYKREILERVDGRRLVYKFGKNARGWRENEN
# How it was run: as §1
# SPI1 = SPI1 (Homo sapiens, UniProt P17947 1-270)
# How it was run: as §1
# SPIB = SPIB (Homo sapiens, UniProt Q01892 1-262)
# Sequence of SPIB (Q01892 whole entry): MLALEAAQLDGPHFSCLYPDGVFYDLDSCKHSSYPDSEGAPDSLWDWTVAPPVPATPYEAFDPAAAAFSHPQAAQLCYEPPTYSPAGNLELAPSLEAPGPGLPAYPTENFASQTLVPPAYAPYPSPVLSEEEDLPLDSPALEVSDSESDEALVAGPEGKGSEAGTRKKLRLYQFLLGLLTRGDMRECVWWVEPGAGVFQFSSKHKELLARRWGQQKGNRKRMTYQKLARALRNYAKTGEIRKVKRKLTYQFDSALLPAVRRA
# How it was run: as §1
# ELK3 = target: T6, ELK3 (Homo sapiens, UniProt P41970 1-407)
# T6 sequence: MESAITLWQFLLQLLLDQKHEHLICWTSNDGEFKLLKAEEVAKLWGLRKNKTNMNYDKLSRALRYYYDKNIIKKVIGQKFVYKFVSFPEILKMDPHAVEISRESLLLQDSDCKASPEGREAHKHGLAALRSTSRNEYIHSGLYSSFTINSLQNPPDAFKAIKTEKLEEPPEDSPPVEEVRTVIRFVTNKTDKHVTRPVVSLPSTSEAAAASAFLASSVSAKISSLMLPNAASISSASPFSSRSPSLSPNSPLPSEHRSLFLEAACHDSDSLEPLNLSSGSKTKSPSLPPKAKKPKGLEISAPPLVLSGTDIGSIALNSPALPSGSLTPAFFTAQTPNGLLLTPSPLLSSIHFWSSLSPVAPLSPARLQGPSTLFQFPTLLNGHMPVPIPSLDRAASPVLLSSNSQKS
# How it was run: as §1
sequence,measurement,setting,value
ACTTCG,binding signal,FLI1,"1.38 fold enrichment (6-mer frequency, TF over GST control)"
same,binding signal,ELK1,"1.38 fold enrichment (6-mer frequency, TF over GST control)"
same,binding signal,GABPA,"1.46 fold enrichment (6-mer frequency, TF over GST control)"
same,binding signal,ERG,"1.47 fold enrichment (6-mer frequency, TF over GST control)"
same,binding signal,ELF1,"1.33 fold enrichment (6-mer frequency, TF over GST control)"
same,binding signal,EHF,"1.3 fold enrichment (6-mer frequency, TF over GST control)"
same,binding signal,SPI1,"1.44 fold enrichment (6-mer frequency, TF over GST control)"
same,binding signal,SPIB,"1.39 fold enrichment (6-mer frequency, TF over GST control)"
same,binding signal,ELK3,"1.49 fold enrichment (6-mer frequency, TF over GST control)"
